# Values joined by “and” are separate entries in the source; they are usually repeats but may differ in a detail not shown here. Equal entries are not always repeated. Inconclusive results are not listed. More than one record can exist for a structure, and the calls need not agree. Active and inactive are the calls of the source. How the source made its calls, unless noted: active means hit-call score of the fitted dose curve at least 0.9, where 1 is the maximum; inactive means score below 0.9.
# How the values were obtained:
# [1] = CCTE_Shafer_MEA_dev_network_spike_peak: CCTE's Neural Network Formation Assay for Mean Number of Electrodes in Network Spike, Shafer Lab (AID 2284049);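 on AC50: fitted for loss of signal meaning fewer electrodes in network spikes than DMSO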
# Method in brief: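 Rat cortical primary culture, 1.5 x 10^5 cells/well, 48-well MEA (16 electrodes/well). Dosing day 0 through DIV 12, full media/compound exchange DIV 5, 9. AxIS adaptive spike detection; AUC over days 5/7/9/12; loss-of-signal vs DMSO.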
# [2] = CCTE_Shafer_MEA_dev_spike_duration_mean: CCTE's Neural Network Formation Assay for Mean Spike Duration, Shafer Lab (AID 2284051);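 further: mean network spike duration pooled as area under curve over DIV 5 to 12 recordings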;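 on AC50: potency for a decrease in mean network spike duration versus DMSO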
# Method in brief: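 Rat cortical primary cultures, 48-well MEA (16 electrodes/well); compound from plating, renewed DIV 5, 9. Network spike duration (AxIS adaptive detector) recorded DIV 5/7/9/12, combined as trapezoidal AUC; loss direction vs DMSO.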
# [3] = CCTE_Shafer_MEA_dev_network_spike_duration_std: CCTE's Neural Network Formation Assay for Standard Deviation of Network Spike Duration, Shafer Lab (AID 2284052);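 further: area under curve of spike duration SD across recording days 5 to 12; hits are decreases in network spike duration SD versus DMSO vehicle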
# Method in brief: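 Rat cortical cultures, 1.5 x 10^5 cells/well, exposed continuously from plating to DIV 12 with media/compound renewal at DIV 5, 9. Spontaneous activity recorded DIV 5/7/9/12, AxIS adaptive spike detector; AUC across days; negative direction vs DMSO.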
# [4] = CCTE_Shafer_MEA_dev_per_network_spike_spike_percent: CCTE's Neural Network Formation Assay for Percent of Spikes in a Network Spike, Shafer Lab (AID 2284054)
# Method in brief: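 Rat primary cortical cultures, 1.5 x 10^5 cells/well on MEA. Continuous compound exposure d0–12, medium/compound renewed DIV 5, 9. Network-spike spike % (0.05 s peak window), AUC over 4 recordings, DMSO baseline.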
# [5] = CCTE_Shafer_MEA_dev_LDH: CCTE's Lactate Dehydrogenase Assay for Cytotoxicity in the Neural Network Formation Assay, Shafer Lab (AID 2284068; active means hit-call score of the fitted dose curve at least 0.9, where 1 is the maximum;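 further: exposure for twelve days from plating with re-dosing on DIV 5 and 9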)
# Method in brief: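 Rat cortical primary neurons, MEA culture; dosing day 0–12, full medium plus compound exchange DIV 5, 9. Read-out: LDH enzyme activity, spectrophotometric. DMSO = negative control/baseline; signal loss → cytotoxicity.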
# [6] = CCTE_Shafer_MEA_acute_AB: CCTE's Alamar Blue Assay for Cytotoxicity in the Neural Acute Assay, Shafer Lab (AID 2284069; active means hit-call score of the fitted dose curve at least 0.9, where 1 is the maximum;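 further: active compounds lower the viability signal compared with DMSO wells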)
# Method in brief: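 Read-out: resazurin fluorescence (ex 544, em 590 nm) after CTB reagent at 1:6 dilution in fresh media. Cells: primary rat cortical neuron networks, DIV 13 or 15, chemically exposed on MEA plates; DMSO as negative control/baseline.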
# [7] = CCTE_Shafer_MEA_dev_AB: CCTE's Alamar Blue Assay for Cytotoxicity in the Neural Network Formation Assay, Shafer Lab (AID 2284083; active means hit-call score of the fitted dose curve at least 0.9, where 1 is the maximum;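 further: resazurin reduction fluorescence as viability of cultured neurons; twelve days of exposure from plating with re-dosing on DIV 5 and 9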)
# Method in brief: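 Rat cortical primary cultures, 1.5 x 10^5 cells/well on MEA; continuous compound exposure over 12 days of network development, re-dosed with full medium change DIV 5 and 9. Alamar Blue fluorescence; loss of signal = cytotoxicity vs DMSO baseline.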
# [8] = CCTE_Shafer_MEA_dev_mutual_information_norm: CCTE's Neural Network Formation Assay for Mutual Information Normalization, Shafer Lab (AID 2284091);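 on AC50: mutual information between electrodes summarised as area under curve across four recording days; potency is for a decrease in mutual information relative to DMSO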
# Method in brief: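 Developing rat cortical networks on 16-electrode MEA wells are treated throughout formation (DIV 0–12). Shared electrode information is recorded four times, converted to area-under-curve, and fitted for decreases against DMSO vehicle.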
# [9] = CCTE_Shafer_MEA_dev_correlation_coefficient_mean: CCTE's Neural Network Formation Assay for Mean Correlation Coefficient, Shafer Lab (AID 2284093);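 on AC50: well mean pairwise spike train correlation integrated as AUC over recording days 5 to 12; potency fitted for loss of correlation relative to DMSO vehicle wells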
# Method in brief: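 Rat cortical cultures, 1.5 x 10^5 cells/well, dosed from day 0 for 12 days. Spontaneous spikes recorded DIV 5/7/9/12; electrode-pair correlation coefficients averaged, AUC taken. Fit in loss direction vs DMSO.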
# [10] = CCTE_Mundy_HCI_Cortical_Synap_Neur_Matur_NeuriteSpotCountPerNeuriteLength: CCTE's Synaptogenesis and Neurite Maturation Assay in rat cortical cells for Neurite Spot Count per Neurite Length, Mundy Lab (AID 2284210)
# Method in brief: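 Primary rat cortical neurons, compound exposure DIV 7–12, 288.33 h endpoint. Hoechst, anti-MAP2 and anti-synaptophysin labelling; neurite-associated puncta per neurite length scored by automated imaging relative to DMSO controls.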
# [11] = CCTE_Mundy_HCI_Cortical_Synap_Neur_Matur_BPCount: CCTE's Synaptogenesis and Neurite Maturation Assay in rat cortical cells for Branch Point Count, Mundy Lab (AID 2284211)
# Method in brief: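 Rat primary cortical cultures, AraC added DIV 5; chemicals dosed DIV 7 through DIV 12. Fixed cells stained for MAP2, synaptophysin and Hoechst; neurite branch points counted by automated high-content imaging, fitted relative to DMSO.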
# [12] = UKN2_HCS_IMR90_neural_migration: University of Konstanz (UKN) Leist Lab Neural Crest Cell Migration Assay in human induced IMR90 Pluripotent Stem Cells (UKN2) (AID 2284204); settings: actives raise or lower the signal
# Method in brief: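 Migration of human IMR90-derived neural crest cells into a stopper-defined gap is imaged after 24 h chemical treatment. Activity is fitted bidirectionally relative to DMSO.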
# [13] = IUF_NPC1b_proliferation_BrdU_72hr: Leibniz Research Institute for Environmental Medicine (IUF) 72-hour Neural Progenitor Cell Bromodeoxyuridine (BrdU) Proliferation Assay (NPC1b) (AID 2284207)
# Method in brief: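 Proliferation of primary human neural progenitor cells: 72 h compound treatment at 37C, 5% CO2, pH 7.2-7.6, in EGF/FGF-containing medium. Readout is BrdU uptake (last 16 h) by chemiluminescent ELISA, normalised to DMSO.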
# [14] = IUF_NPC1a_proliferation_area_72hr: Leibniz Research Institute for Environmental Medicine (IUF) 72-hour Neural Progenitor Cell Proliferation Area Assay (NPC1a) (AID 2284208)
# Method in brief: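 Spheres of 0.3 mm are plated singly in growth-factor medium and exposed from day 0. After three days at 37C and 5% CO2, sphere area is measured by phase contrast imaging, with activity referenced to DMSO.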
# [15] = IUF_NPC1_viability_72hr: Viability Assessment at 72 hours in the Leibniz Research Institute for Environmental Medicine (IUF) Neural Progenitor Cell Proliferation Assay (NPC1) (AID 2284209)
# Method in brief: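 Single spheres (0.25-0.35 mm) of human fetal cortex-derived neural progenitor cells were grown in proliferation medium with EGF and FGF at 37C and 5% CO2. They were exposed for 72 h without renewal, and viability was read by alamar blue resorufin fluorescence.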
smiles,measurement,setting,value
CCC1(c2ccccc2)C(=O)N=C(O)NC1=O (stereo not given),outcome,[1],inactive
same,outcome,[2],inactive
same,outcome,[3],inactive
same,outcome,[4],inactive
same,outcome,[5],inactive
same,outcome,[6],inactive
same,outcome,[7],inactive
same,outcome,[8],inactive
same,outcome,[9],inactive
same,outcome,[10],inactive
same,outcome,[11],inactive
OCC(F)(F)OC(F)(F)C(F)(F)OC(F)(F)C(F)(F)OC(F)(F)F,AC50,[1],818 nM (active)
same,outcome,[2],inactive
same,outcome,[3],inactive
same,outcome,[4],inactive
same,outcome,[5],inactive
same,outcome,[7],inactive
same,outcome,[8],inactive
same,outcome,[9],inactive
O=P1(N(CCCl)CCCl)NCCCO1 (stereo not given),outcome,[1],inactive
same,outcome,[2],inactive
same,outcome,[3],inactive
same,outcome,[4],inactive
same,AC50,[5],11600 nM (active)
same,outcome,[8],inactive
same,outcome,[9],inactive
same,outcome,[10],inactive
same,outcome,[11],inactive
O=S(=O)(c1ccc(O)cc1)c1ccc(O)cc1,outcome,[1],inactive
same,outcome,[2],inactive
same,outcome,[3],inactive
same,outcome,[4],inactive
same,outcome,[5],inactive
same,outcome,[7],inactive
same,outcome,[8],inactive
same,outcome,[9],inactive
CO/N=C(/C(=O)OC)c1ccccc1COc1ccccc1C,AC50,[1],567 nM (active)
same,AC50,[2],688 nM (active)
same,AC50,[3],312 nM (active)
same,AC50,[4],902 nM (active)
same,AC50,[5],811 nM (active)
same,AC50,[7],1150 nM (active)
same,AC50,[8],454 nM (active)
same,AC50,[9],765 nM (active)
same,outcome,[12],inactive
same,AC50,[13],23800 nM (active)
same,AC50,[14],31600 nM (active)
same,outcome,[15],inactive
same,AC50,[10],3.36 µM (active)
same,AC50,[11],5.13 µM (active)
O=C(O)C(F)(F)C(F)(F)C(=O)O,outcome,[1],inactive
same,outcome,[2],inactive
same,outcome,[3],inactive
same,outcome,[4],inactive
same,outcome,[5],inactive
same,outcome,[7],inactive
same,outcome,[8],inactive
same,AC50,[9],1810 nM (active)
O=P(Oc1ccccc1)(Oc1ccccc1)Oc1ccccc1,AC50,[1],2970 nM (active)
same,outcome,[2],inactive
same,outcome,[3],inactive
same,outcome,[4],inactive
same,outcome,[5],inactive
same,outcome,[7],inactive
same,outcome,[8],inactive
same,outcome,[9],inactive
same,outcome,[13],inactive
same,outcome,[14],inactive
same,outcome,[15],inactive
CCOP(=S)(OCC)SCSCC,AC50,[1],74.9 µM (active) and 26.4 µM (active)
same,AC50,[2],72300 nM (active)
same,outcome,[2],inactive
same,outcome,[3],inactive
same,AC50,[4],92000 nM (active)
same,outcome,[4],inactive
same,AC50,[5],33700 nM (active)
same,outcome,[5],inactive
same,AC50,[7],68900 nM (active)
same,outcome,[7],inactive
same,AC50,[8],4040 nM (active)
same,outcome,[8],inactive
same,AC50,[9],74.5 µM (active) and 13 µM (active)
same,outcome,[12],inactive
same,AC50,[13],761 nM (active)
same,outcome,[14],inactive
same,outcome,[15],inactive
same,AC50,[10],50 µM (active) and 67.2 µM (active)
same,AC50,[11],80.7 µM (active) and 50 µM (active)
O=C(O)C(F)(OC(F)(F)C(F)(F)C(F)(F)F)C(F)(F)F (stereo not given),outcome,[1],inactive
same,outcome,[2],inactive
same,outcome,[3],inactive
same,outcome,[4],inactive
same,outcome,[5],inactive
same,outcome,[7],inactive
same,outcome,[8],inactive
same,outcome,[9],inactive
same,outcome,[12],inactive
same,outcome,[13],inactive
same,outcome,[14],inactive
same,outcome,[15],inactive
same,outcome,[10],inactive
same,outcome,[11],inactive
CCCCC(CC)COC(=O)c1c(Br)c(Br)c(Br)c(Br)c1C(=O)OCC(CC)CCCC (stereo not given),AC50,[1],330 nM (active)
same,outcome,[2],inactive
same,outcome,[3],inactive
same,outcome,[4],inactive
same,outcome,[5],inactive
same,AC50,[7],24.8 nM (active)
same,outcome,[8],inactive
same,outcome,[9],inactive

# From PubChem BioAssay (EPA / NIEHS)
